The sample as a whole holds a higher share of hits than the screen did.
DT40 TDP1 no CPT – qHTS for Inhibitors of human tyrosyl-DNA phosphodiesterase 1 (TDP1): qHTS in cells in absence of CPT; DT40 Tdp1-/- hTDP1 cells, no CPT, ATP luminescence, 48 h; Potency, µM (titrated, usually from 46.2 µM), most hits filed as inhibitors; 420,000 compounds, 15% hits; note: nearly all actives have a fitted effect of over 55% in size
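Cells were dispensed at 400 per well, compounds added by pin tool, plates incubated ≥48 hr at 37 °C, then CellTiter-Glo added for 30 min at room temperature before luminescence reading. Line: DT40 Tdp1-/- complemented with hTDP1; camptothecin omitted.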
IL-1B inflam inh – qHTS for Inhibitors of Inflammasome Signaling: IL-1-beta AlphaLISA Primary Screen | activity change, % at 57.5 µM | 360,000 compounds, 4.7% hits | AID 743279, 2014 | THP-1 LPS/ATP IL-1B secretion, AlphaLISA, 16 h; hits give low values; in the data active = activity change below about -50%; inconclusive = mostly about -30% to -49%
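THP-1 cells pretreated 1 hr with compounds (up to 57.5 uM final), then stimulated with LPS (250 ng/mL final) plus ATP (1.25 mM final); secreted IL-1B measured by AlphaLISA after 16 hr, decreased signal indicating inhibition.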
HT1080NT lethal – qHTS for induction of synthetic lethality in tumor cells producing 2HG: qHTS for the HT-1080-NT fibrosarcoma cell line; Potency, µM (titrated, usually from 46.1 µM), usual class: cytotoxic; 360,000 compounds, 1.6% hits; HT-1080-NT fibrosarcoma viability, CellTiter-Glo ATP luminescence, 48 h; AID 686970, 2013;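 note: NT is the 2HG producing partner of a matched IDH1 knockdown line; nearly all actives have a fitted effect of over 55% in size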
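Luminescent CellTiter-Glo readout after 48 hours of compound exposure at 37 degrees C defined viability of HT-1080-NT cells. Activity was normalized to DMSO wells and cell-free media wells; concentration-response curves were fitted and assigned curve classes.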
HT1080 IDH1KD tx – qHTS for induction of synthetic lethality in tumor cells producing 2HG: qHTS for the HT-1080-IDH1KD cell line. Potency, µM (doses to about 46.1 µM), usual class: cytotoxic. 360,000 compounds, 2% hits. AID 686971, 2013. HT-1080 IDH1 knockdown viability, ATP luminescence, 48 h
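HT-1080-IDH1KD cells (IDH1 knocked down), 750/well in RPMI with 5% FBS, treated with compound 48 h at 37 degrees C. Viability by CellTiter-Glo luminescence, normalised to DMSO and no-cell wells; concentration-response curves classed.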
12-LOX inh – Primary qHTS assay for inhibitors of human arachidonate 12S-lipoxygenase (ALOX12): Round 2; Polyunsaturated fatty acid lipoxygenase ALOX12 (Homo sapiens), P18054; purified 12hLO, xylenol orange hydroperoxide absorbance; Potency, µM (doses to about 108 µM), hits mostly inhibitors; 580,000 compounds, 1.1% hits; AID 1671190, 2021
Target sequence (P18054 whole entry, looked up): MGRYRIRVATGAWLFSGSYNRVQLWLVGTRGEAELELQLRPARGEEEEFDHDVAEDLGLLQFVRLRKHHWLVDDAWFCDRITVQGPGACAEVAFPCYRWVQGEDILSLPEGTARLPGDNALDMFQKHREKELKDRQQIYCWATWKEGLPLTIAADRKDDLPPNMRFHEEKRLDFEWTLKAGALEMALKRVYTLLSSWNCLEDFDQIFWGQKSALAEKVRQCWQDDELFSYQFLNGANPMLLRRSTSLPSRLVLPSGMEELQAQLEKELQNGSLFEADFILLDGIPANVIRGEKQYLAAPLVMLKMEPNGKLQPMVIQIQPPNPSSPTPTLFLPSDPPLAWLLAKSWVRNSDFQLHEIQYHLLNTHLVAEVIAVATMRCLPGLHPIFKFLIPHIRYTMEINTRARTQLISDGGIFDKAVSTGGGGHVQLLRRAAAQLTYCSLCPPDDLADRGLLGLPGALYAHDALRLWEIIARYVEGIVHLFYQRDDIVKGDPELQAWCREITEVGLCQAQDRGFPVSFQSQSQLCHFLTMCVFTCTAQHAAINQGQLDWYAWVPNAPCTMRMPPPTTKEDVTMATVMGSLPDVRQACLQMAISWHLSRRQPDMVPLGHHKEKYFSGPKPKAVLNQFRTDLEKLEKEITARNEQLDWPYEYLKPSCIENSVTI
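Hydroperoxide product was detected by ferrous iron/xylenol orange as the 573 to 405 nm absorbance ratio. Arachidonic acid at 40 uM (final) was turned over for 30 min at room temperature by 150 nM human 12hLO, pH 7.0 Hepes buffer, after 15 min compound preincubation.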
TDP1 cell CPT – qHTS for Inhibitors of human tyrosyl-DNA phosphodiesterase 1 (TDP1): qHTS in cells in presence of CPT; chicken DT40 Tdp1-/-;hTDP1 cells + 20 nM CPT, ATP luminescence, 48 h; Potency, µM (series often up to 46.2 µM), actives largely listed as inhibitors; 420,000 compounds, 12% hits; note: nearly all actives have a fitted effect of over 55% in size
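Cell growth measured by CellTiter-Glo luminescence after a minimum 48 h, 37 C compound exposure with 20 nM CPT in Tdp1-knockout DT40 cells stably expressing hTDP1, seeded 400/well; qHTS titration format.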
Numbers stand for hits; n = inactive; u = inconclusive; x = no result shown; [ ] = another dose, or the depositor's remark. Unless noted, calls come from the whole dose curve; as a rule, active = well fitted curve in the direction sought with a large enough effect; inconclusive = small, poorly fitted or top-dose-only effect, or another doubt; inactive = no such curve, though single readings can be large; an effect the other way counts as inactive or inconclusive.

SMILES | DT40 TDP1 no CPT | IL-1B inflam inh | HT1080NT lethal | HT1080 IDH1KD tx | 12-LOX inh | TDP1 cell CPT
CC(=O)c1cccc(NC(=O)c2nc(-c3ccc(C)cc3)n3c2CCCCC3)c1 | x | x | x | x | n | x
O=S1(=O)c2ccccc2OC(COCc2ccccc2)CN1C1CC1 (stereo not given) | 18.4µM | n | n | n | n | 18.4µM
O=C(N=C1N=C2C=CC=CN2Cc2ccccc21)c1ccc(S(=O)(=O)N2CCCC2)cc1 | u | n | n | n | n | n
CCc1cc(/C(Cc2ccc3ccccc3n2)=N\O)c(O)cc1O | u | -101 | n | n | n | u
CS(=O)(=O)N1Cc2ccccc2CC1C(=O)Nc1ccccc1C(N)=O (stereo not given) | n | n | n | n | n | 23µM
CC(=O)c1cccc(NC(=O)c2ccc(-n3cncn3)c3ccoc23)c1 | u | n | n | n | u | u
CCc1noc(-c2ccc(N(C)Cc3ccc(OC)cc3)c([N+](=O)[O-])c2)n1 | 5.8µM | x | x | x | n | 6.5µM
CCc1nc2c(OCc3ccc(C(F)(F)F)cc3)cccn2c1N(C)C(=O)c1ccc(C)cc1 | 23µM | -76 | u | u | u | 23µM
COc1cc(/C=N/n2nnnc2N)ccc1OCC(N)=O | n | n | n | n | x | n
CCOC(=O)CCc1c(C)c2cc3c(c(C)c2oc1=O)OCN(CCc1ccccc1OC)C3 | u | x | x | x | n | 29.1µM
O=[N+]([O-])c1ccc2nc(N3CCCC3)sc2c1 | 18µM | n | n | n | u | u
CCOC(=O)/C(C#N)=C/c1cc(C)n(-c2ccccc2)c1C | 20.6µM | n | n | n | n | 16.4µM
COc1ccc(CCN(C)c2ccc(S(=O)(=O)N3CCCC3)cc2[N+](=O)[O-])cc1OC | 11.6µM | n | n | n | n | 16.4µM
CCN(c1ccccc1)S(=O)(=O)c1ccc(Cl)c(C(=O)NCCc2ccc(OC)cc2)c1 | u | n | n | n | n | 18.4µM
COc1cc(OC)c(CN2CCc3c([nH]c4ccccc34)C2)cc1Br | u | n | 16µM | u | u | u
Cc1ccc(C2=NN(C(=O)CN3C(=O)c4ccccc4S3(=O)=O)C(c3ccco3)C2)cc1 (stereo not given) | u | n | n | n | n | 13µM
CC(C)CC(COCc1ccc(Cl)cc1)N1CCN(C(=O)c2ccc(Cl)cc2Cl)CCC1=O (stereo not given) | u | n | u | u | n | 23µM
O=C(Nc1cc(C(F)(F)F)ccc1Cl)C(Sc1cccc[n+]1[O-])c1ccccc1 (stereo not given) | 4.61µM | -95.6 | n | n | n | 4.61µM
O=C(Nc1ccc(Br)cc1)c1cc(-c2cccs2)nc2ccccc12 | u | x | x | x | n | u
O=C(C[C@H]1C[C@H](C(=O)N2CCOCC2)[C@@]2(CCC3CCCC3)c3[nH]c4cc(-c5ccco5)ccc4c3CCN2C1=O)NCc1ccco1 | 16µM | -55 | n | u | u | u
CC(=O)N1CCC(N2C[C@@H]3OCC(=O)N(CC(N)=O)[C@@H]3C2)CC1 | x | x | x | x | n | x
N#Cc1ccccc1OCc1ncc(-c2ccc(Cl)cc2)o1 | x | x | x | x | n | x
CC1=NN(/C(=N\c2nnc(C)s2)Nc2ccc(C)cc2)[C@H](c2ccc(C)cc2)S1 | u | n | n | n | n | u
Cc1cccc(C(=O)NC(C)c2ccc(-n3ccnc3)cc2)c1C (stereo not given) | n | n | n | n | n | n
CCC(=O)c1ccc(OCC(=O)Nc2nc(-c3cccnc3)cs2)cc1 | u | n | n | n | u | n

Source: PubChem BioAssay
